Assay outcomes (PubChem BioAssay)
POLB inh = DNA polymerase beta (human) inhibition. 1.3% of 340,000 active. P06746. Potency, µM (doses to about 114 µM), for inactives: at the top dose activity change, negative = inhibition, usual class: inhibitors. Pol beta primer extension/strand displacement, fluorescence kinetic; also: % is scaled to controls: 0 for no effect and ±100 for the full control effect
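Reaction started by 50 nM substrate onto compound-treated Pol beta (10 nM, 15 min preincubation, room temperature); plates read at 0 min and 10 min. Normalized concentration-effect data fitted by four-parameter Hill equation.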
Pol kappa inh-1 = blocks human DNA polymerase kappa activity; Q9UBT6; purified Pol kappa, fluorescent DNA synthesis assay, 10 min; Potency, µM (top dose mostly 107 µM), for inactives: at the highest dose activity, negative = inhibition, usual class: inhibitors; 0.53% of 400,000 active; AID 588579; also: % is scaled to controls: 0 for no effect and ±100 for the full control effect
Target sequence (Q9UBT6 whole entry, looked up): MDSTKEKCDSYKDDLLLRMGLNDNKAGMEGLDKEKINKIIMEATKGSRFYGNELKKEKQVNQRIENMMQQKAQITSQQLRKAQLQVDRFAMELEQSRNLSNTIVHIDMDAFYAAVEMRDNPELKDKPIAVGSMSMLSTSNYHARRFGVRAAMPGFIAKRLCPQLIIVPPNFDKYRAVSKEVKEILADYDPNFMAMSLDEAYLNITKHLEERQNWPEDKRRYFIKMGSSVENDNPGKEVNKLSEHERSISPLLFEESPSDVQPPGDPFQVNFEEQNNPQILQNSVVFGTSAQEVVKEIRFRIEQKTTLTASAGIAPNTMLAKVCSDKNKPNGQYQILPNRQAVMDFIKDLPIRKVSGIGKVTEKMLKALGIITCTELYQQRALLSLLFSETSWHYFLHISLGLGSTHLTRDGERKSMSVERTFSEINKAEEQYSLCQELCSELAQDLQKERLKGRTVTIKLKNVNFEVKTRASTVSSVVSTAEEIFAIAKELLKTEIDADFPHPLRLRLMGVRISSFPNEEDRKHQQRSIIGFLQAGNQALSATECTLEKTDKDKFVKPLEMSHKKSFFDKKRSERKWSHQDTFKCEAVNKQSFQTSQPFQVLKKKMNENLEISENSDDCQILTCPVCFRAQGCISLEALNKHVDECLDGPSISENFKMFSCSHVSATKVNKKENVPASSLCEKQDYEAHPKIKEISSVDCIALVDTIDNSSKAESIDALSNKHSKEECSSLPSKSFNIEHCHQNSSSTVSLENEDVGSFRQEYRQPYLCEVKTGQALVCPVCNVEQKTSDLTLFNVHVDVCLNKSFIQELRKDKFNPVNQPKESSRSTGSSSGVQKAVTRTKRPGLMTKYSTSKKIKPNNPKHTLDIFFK
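Fluorescent qHTS in 1536-well format: enzyme (10 nM) and compound sat 15 min at room temperature before 50 nM substrate (final) was added. Signal taken at 0 and 10 min; no-enzyme buffer wells were negative controls.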
FEN1 inh-1 = human FEN1 inhibition | Potency, µM (doses to about 114 µM), for the others: top-dose activity change, negative = inhibition, actives largely listed as inhibitors | P39748 | AID 588795 | 0.35% of 390,000 active | Recombinant FEN1 flap cleavage, fluorescence, 15 min; also: % is scaled to controls: 0 for no effect and ±100 for the full control effect; nearly all actives have a fitted effect of over 65% in size
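Quantitative HTS format: each compound was titrated, incubated with 10 nM nuclease for 15 min at room temperature, then challenged with flap substrate at 50 nM final. Signal change over 15 min gave concentration–effect curves.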
WRN helicase inh = inhibitors of human WRN helicase | AID 651768 | Q14191 | WRN helicase unwinding, fluorescent forked duplex, kinetic | Potency, µM (doses to about 114 µM), for inactives: at the top dose activity change, negative = inhibition, most hits filed as inhibitors | 0.46% of 360,000 active; also: % is scaled to controls: 0 for no effect and ±100 for the full control effect; nearly all actives have a fitted effect of over 55% in size
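WRN at 20 nM final was preincubated with compound for 15 min at room temperature; reaction started with 100 nM forked duplex oligonucleotide carrying fluorophore and quencher plus 2 mM ATP (final). Unwinding followed kinetically by red fluorescence (ex 525/em 598 nm).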
Pol iota inh = DNA polymerase iota (human) inhibition. Potency, µM (titrated, usually from 115 µM), for the others: at the highest dose activity, negative = inhibition, hits mostly inhibitors. Pol iota fluorescent replication assay, 10 min. Q9UNA4. AID 588590. 1% of 390,000 active
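Pol iota at 10 nM preincubated 15 min with compounds at room temperature; reaction started with fluorescent substrate, 50 nM final. Fluorescence read kinetically at 0 and 10 min; buffer-only wells as negative control.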
Pol eta inh-1 = blocks human DNA polymerase eta activity; 1.2% of 390,000 active; recombinant Pol eta, fluorescent DNA replication assay; AID 588591; Q9Y253; Potency, µM (titrated, usually from 114 µM), for the others: at the highest dose activity change, negative = inhibition, hits mostly inhibitors; also: % is scaled to controls: 0 for no effect and ±100 for the full control effect
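Pol eta (10 nM) was preincubated with compounds for 15 min at room temperature, after which fluorescent replication substrate (50 nM final) was added to start the reaction. Fluorescence was read kinetically at 0 and 10 min.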
PGK validate = TbPGK inhibition, hit validation | shares compounds with Pol kappa inh-1 | TbPGK coupled GAPDH assay, Kinase-Glo luminescence | Potency, µM (series often up to 57.5 µM), inactives show at the top dose activity change, negative = inhibition, hits mostly inhibitors | 79% of 500 active; also: % is scaled to controls: 0 for no effect and ±100 for the full control effect; nearly all actives have a fitted effect of over 65% in size
POLI cherry-pick = Human Pol iota inhibitor confirmatory assay | Potency, µM, usual class: inhibitors | AID 720496 | 77% of 1,500 active | Pol iota primer extension, TAMRA/BHQ fluorescence | shares compounds with Pol kappa inh-1
Pol kappa inh-2 = Pol kappa (human) inhibition, cherry-pick confirmation | shares compounds with Pol eta inh-1 | purified Pol-kappa, fluorescent strand-displacement substrate | Potency, µM, hits mostly inhibitors | 76% of 920 active | AID 720501
Pol eta inh-2 = Pol eta (human) inhibition, cherry-pick confirmation; shares compounds with Pol eta inh-1; Pol eta primer extension, TAMRA/BHQ fluorescence, 10 min; Potency, µM, usual class: inhibitors; 64% of 2,600 active
FEN1 inh-2 = FEN1 inhibition, cherry-pick retest; shares compounds with FEN1 inh-1; FEN1 flap cleavage, TAMRA/BHQ2 fluorogenic DNA substrate; Potency, µM, actives largely listed as inhibitors; 79% of 880 active; also: nearly all actives have a fitted effect of over 60% in size
The depositor's hits bear a star; ? = inconclusive; nt = no result given; [ ] = remark or other dose. Shown are actives, neighbours in structure and some others; about 2.4% of the full set was active somewhere. Calls follow the shape of the dose curve; as a rule, active = well fitted curve in the direction sought with a large enough effect; inconclusive = small, poorly fitted or top-dose-only effect, or another doubt; inactive = no such curve, though single readings can be large; an effect the other way counts as inactive or inconclusive. Potency is read from the fitted curve at half-maximal effect.

SMILES	POLB inh	Pol kappa inh-1	FEN1 inh-1	WRN helicase inh	Pol iota inh	Pol eta inh-1	POLI cherry-pick	Pol eta inh-2	FEN1 inh-2	others
COc1ccc(/C=C/C(=O)NC(=S)Nc2cc([N+](=O)[O-])ccc2O)cc1OC	18µM*	?	22µM*	-12%[11.6 µM]	16µM*	25µM*	75*	30*	60*
O=C1C=C(N2CCOCC2)c2cccc3cccc1c23	nt	nt	nt	-21%	nt	-11%	nt	nt	nt
N=C1/C(=C/c2ccc(-c3cccc(C(=O)O)c3)o2)C(=O)N=C2SC=C(c3ccccc3)N12	28µM*	7.1µM*	?	35µM*	4µM*	3.2µM*	19*	7.6*	24*	PGK validate=37µM*
CS(=O)(=O)c1ccc(C(=O)OCC(=O)Nc2cc(C(F)(F)F)ccc2Cl)cc1[N+](=O)[O-]	nt	-25%	-7%	nt	-13%	nt	nt	nt	nt
CC(=O)c1cccc(NC(=O)c2cc3c(s2)-c2c(C)cccc2OC3)c1	14%	-3%	12%	nt	-11%	-4%	nt	nt	nt
CCOc1ccc2c(ccc(/C=C/c3cc(C)c4cccnc4c3O)[n+]2C)c1	nt	?	8.9µM*	10µM*	?	20µM*	19*	21*	12*	Pol kappa inh-2=19*
CC1=C(C#N)C(=O)NC(=O)/C1=C\c1ccc(-c2cc(C)c(C)cc2[N+](=O)[O-])o1	?	?	-18%	?	?	?	nt	?	nt	Pol kappa inh-2=?
Cc1ccc(NC(=O)CN2C(=O)N/C(=C/c3ccc(C)o3)C2=O)cc1	0%	-5%	0%	-13%	-11%	-2%	nt	nt	nt
CC(NC(=O)Cc1ccc(NC(=O)N2CCSc3ncccc32)cc1)c1ccccc1 (centres undefined)	12%	-2%	-3%	nt	25%	-12%	nt	nt	nt
Cc1c(N=Nc2c(-c3ccc([N+](=O)[O-])cc3)[nH]n(C(N)=S)c2=O)cccc1[N+](=O)[O-]	-21%	?	?	?	?	50µM*	?	?	67*
CC(NC1=CC(=O)c2cccnc2C1=O)C(O)c1ccccc1 (centres undefined)	nt	-9%	?	?	4.5µM*	16µM*	19*	24*	?
O=c1cc(CSc2n[nH]c(-c3ccccc3)n2)[nH]c2ccccc12	-1%	-12%[60.1 µM]	7%	nt	37%	-6%	nt	nt	nt
CC1CCC(NC(=O)COC(=O)c2ccc3ncsc3c2)CC1 (centres undefined)	nt	-1%	11%	13%	?	-3%	nt	nt	nt
C[C@@]12CCC[C@H]1C1CC[C@H]3C[C@H](O)CC[C@]3(C)C1CC2 (some centres undefined)	nt	2%[19.4 µM]	nt	nt	nt	nt	nt	nt	nt
COc1cc(Cl)c(C)cc1NC(=O)CSc1ncc(S(=O)(=O)c2ccc(C(C)(C)C)cc2)c(=O)[nH]1	10µM*	?	?	nt	?	10µM*	21*	30*	48*	PGK validate=21µM*
COc1ccc(/C=C2\C(=O)NC(=S)N2C(=O)c2ccc(C)cc2)cc1	20µM*	?	?	56µM*	18µM*	16µM*	?	?	76*
C=C1c2cccc(O)c2C(O)=C2C(=O)[C@]3(O)C(O)=C(C(N)=O)C(=O)[C@@H](N(C)C)[C@@H]3[C@@H](O)[C@H]12	11µM*	6.3µM*	?	?	2.8µM*	32µM*	7.5*	13*	34*	Pol kappa inh-2=3.8*
Cn1c(=O)n(C)c2cc(N3CCOCC3)c(NC(=O)c3ccc(C(C)(C)C)cc3)cc21	12%	11%	7%	nt	3%	-3%	nt	nt	nt
COc1c(OC2OC(C(=O)O)C(O)C(O)C2O)cc(O)c2c(=O)cc(-c3ccccc3)oc12 (centres undefined)	19%	-33%	?	-1%	-9%	-10%	nt	nt	nt
Cc1ccc(CNC(=O)C(=O)Nc2c3c(nn2-c2ccc(F)cc2)CSC3)cc1	?	-2%[60.1 µM]	-4%	nt	1%	5%	nt	nt	nt
O=C(CSc1nccn1-c1ccccc1)c1ccc(Cl)cc1	6%	-2%	6%	-3%	-4%	-14%	nt	nt	nt
COc1cc(/C=C2\SC(=O)N(CC(=O)Nc3cccc(C)c3)C2=O)cc([N+](=O)[O-])c1O	8%	-17%	?	?	?	22µM*	75*	48*	76*	PGK validate=?
Cc1c(C(=O)N2CCN(c3ccccc3)CC2)sc2nc3n(c(=O)c12)CCC3	?	-3%	-2%	-2%	19%	4%	nt	nt	nt
COCCCNC(=O)CCCn1c(=O)c2ccccc2n(CC(=O)Nc2ccc(C)cc2Cl)c1=O	10%	-3%	-1%	nt	?	0%	nt	nt	nt
